Values joined by “and” are separate entries in the source; they are usually repeats but may differ in a detail not shown here. Equal entries are not always repeated. About 83,000 compounds went through this panel and 20% of them were active in at least one assay; those are over-represented in the sample as a whole.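 Each cell line was grown in a 96-well plate and treated with one concentration of compound for 48 hours. Values below 10 were considered active.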 Active and inactive are the calls of the source.

The experiment concerns HL-60(TB) leukemia. The experiment can be described thus: NCI-60 one-dose screen, 48 h (100 = growth as untreated, 0 = no growth, -100 = all killed). Conditions: 10 µM unless noted.
In the case of `CCOC(=O)CC(S(=O)(=O)c1ccccc1)S(=O)(=O)c1ccccc1`, the growth is 67.9% (inactive). To `COc1ccc(C(=O)c2ccc(OC)c(OC)c2OC)cc1` belongs 22.3% (inactive) and -8.89% (active); to `CN1C(=O)C(N=Nc2ccc([N+](=O)[O-])cc2)SC1=S` (configuration not stated), -4.43% (active) and -10.4% (active). To `CO[C@]12C=C/C(=C(/C(=O)OCc3cccnc3)C(=O)CCCCCCCC[C@@]3(OC)C=C/C(=C(/C(=O)OCc4cccnc4)C(=O)CCCCCCCC1)O3)O2` belongs -20.2% (active); to `COC(=O)[C@H]1[C@H](OC)[C@@H](OC(=O)/C=C/c2ccncc2)CC2CN3CCc4c([nH]c5cc(OC)ccc45)[C@@H]3C[C@@H]21` (some centres not stated), 28.6% (inactive). To `C(=N\OCCc1ccccc1)/c1ccccn1` belongs 99.3% (inactive) and 85.5% (inactive); to `O=C(Nc1cccc(-c2cccc(F)c2)c1)C1CCN(Cc2cccc3cccnc23)CC1`, 28% (inactive). Regarding `CC(=O)c1c(O)c(C)c(O)c2c1OC1=CC(=O)/C(=C(/C)N)C(=O)C12C` (configuration not stated), the growth was 84.4% (inactive).

As for `Nc1ccc(N=Nc2ccc(O)cc2)c(N)n1`, the growth is 37% (inactive). To `CC(C)[C@@]12C[C@@H](OC(=O)C3CO3)[C@@](C)(O1)[C@@H]1CC[C@@H](C)[C@H]1[C@@H]2OC(=O)/C=C/c1ccccc1` (some centres not stated) belongs 93.3% (inactive); to `O=C(c1c(F)ccc(NS(=O)(=O)N2CC[C@@H](F)C2)c1F)c1c[nH]c2ncc(-c3cnc(C4CC4)nc3)cc12`, 35.6% (inactive).

`COc1ccc(/C=C2\COc3ccc(O)cc3C2=O)c(OC)c1OC`: the growth was 12.7% (inactive).

Values taken from PubChem BioAssay (NCI).
